TDP1 inh: blocks human tyrosyl-DNA phosphodiesterase 1; Q9NUW8; recombinant TDP1, AlphaScreen DNA substrate cleavage; Potency, µM (series often up to 130 µM), inactives show at the highest dose activity change, negative = inhibition, actives largely listed as inhibitors; 350,000 tested, 0.28% active; AID 485290; further: potency means the concentration at half of the fitted maximal effect; on the % scale 0 is the no-effect control and ±100 the full control effect; nearly all actives have a fitted effect of over 40% in size
Target sequence (Q9NUW8 whole entry, looked up): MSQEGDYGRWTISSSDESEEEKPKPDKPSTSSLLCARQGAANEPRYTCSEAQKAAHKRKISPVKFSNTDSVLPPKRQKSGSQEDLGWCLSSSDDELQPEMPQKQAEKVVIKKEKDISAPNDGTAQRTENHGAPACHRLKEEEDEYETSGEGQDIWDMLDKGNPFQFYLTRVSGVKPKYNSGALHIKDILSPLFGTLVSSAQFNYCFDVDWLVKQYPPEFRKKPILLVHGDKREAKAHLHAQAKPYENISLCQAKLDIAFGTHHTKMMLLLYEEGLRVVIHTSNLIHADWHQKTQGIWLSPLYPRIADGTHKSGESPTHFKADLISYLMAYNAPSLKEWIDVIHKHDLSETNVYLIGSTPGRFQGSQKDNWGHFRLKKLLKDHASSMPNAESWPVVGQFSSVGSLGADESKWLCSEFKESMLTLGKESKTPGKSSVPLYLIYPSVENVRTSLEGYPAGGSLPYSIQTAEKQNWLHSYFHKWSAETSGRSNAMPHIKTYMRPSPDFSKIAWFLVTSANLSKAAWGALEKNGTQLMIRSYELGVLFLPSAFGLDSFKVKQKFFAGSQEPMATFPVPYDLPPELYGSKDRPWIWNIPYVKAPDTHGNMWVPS
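Signal: AlphaScreen proximity between streptavidin donor and anti-FITC acceptor beads on intact substrate. Reaction: Tdp1 1 nM, substrate 15 nM final, 5 min RT after 15 min compound preincubation.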
IL-1B inflam inh: inflammasome signaling inhibition, IL-1 beta readout; activity change, % at 57.5 µM; 360,000 tested, 4.7% active; THP-1 LPS/ATP IL-1B secretion, AlphaLISA, 16 h; hits give low values; in the data active means activity change below about -50%; inconclusive means mostly about -30% to -49%; further: on the % scale 0 is the no-effect control and ±100 the full control effect
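THP-1 cells pretreated 1 hr with compounds (up to 57.5 uM final), then stimulated with LPS (250 ng/mL final) plus ATP (1.25 mM final); secreted IL-1B measured by AlphaLISA after 16 hr, decreased signal indicating inhibition.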
TDP1 cell CPT: DT40-hTDP1 cell growth loss with CPT; AID 686979; 420,000 tested, 12% active; Potency, µM (doses to about 46.2 µM), without a hit: at the top dose activity change, negative = growth inhibition, hits mostly inhibitors; chicken DT40 Tdp1-/-;hTDP1 cells + 20 nM CPT, ATP luminescence, 48 h; further: potency means the concentration at half of the fitted maximal effect; on the % scale 0 is the no-effect control and ±100 the full control effect; nearly all actives have a fitted effect of over 55% in size
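Chicken DT40 Tdp1-/- cells stably complemented with human TDP1 were seeded at 400 cells/well in medium containing 20 nM camptothecin, exposed to pin-transferred compounds, and grown at 37 °C for at least 48 hr. Viability was read as ATP luminescence.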
TGFb inhibitor: blocks TGF-b signaling; Potency, µM (highest dose often 46.1 µM), for inactives: at the top dose activity, negative = inhibition, hits mostly inhibitors; HepG2 CAGA-GFP TGF-b/SMAD3 reporter, GFP fluorescence, 18 h; TGF-beta stimulated, 500 pg/mL final; 410,000 tested, 1.2% active; AID 588855; further: potency means the concentration at half of the fitted maximal effect; on the % scale 0 is the no-effect control and ±100 the full control effect; nearly all actives have a fitted effect of over 65% in size
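Using HEPG2 CAGA-GFP reporter cells at 1000 cells/well, we pinned test compounds, stimulated with recombinant TGF-beta (500 pg/mL final) and measured total well GFP after 18 h.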
HepG2 viability: kills HepG2 cells in TGF-b inhibitor counter-screen; HepG2 CAGA-GFP viability, ATP luminescence, 18 h; Potency, µM (titrated, usually from 46.1 µM), without a hit: top-dose activity change, negative = cytotoxicity, usual class: cytotoxic; 410,000 tested, 0.76% active; AID 588856; further: potency means the concentration at half of the fitted maximal effect
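CellTiter-Glo luminescence gave cytotoxicity after 18 hours at 37 degrees C. The cells were HepG2 CAGA-GFP in 1% FBS DMEM, stimulated with 500 pg/mL TGF-beta after compound addition. %Activity was normalised to no-cell wells (complete cell-killing) and DMSO (no toxicity), and curves were fitted and classified.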
TDP1 cell noCPT: qHTS for Inhibitors of human tyrosyl-DNA phosphodiesterase 1 (TDP1): qHTS in cells in absence of CPT. 420,000 tested, 15% active. DT40 Tdp1-/- hTDP1 cells, no CPT, ATP luminescence, 48 h. Potency, µM (titrated, usually from 46.2 µM), for inactives: top-dose activity change, negative = growth inhibition, most hits filed as inhibitors; further: potency means the concentration at half of the fitted maximal effect; on the % scale 0 is the no-effect control and ±100 the full control effect; nearly all actives have a fitted effect of over 55% in size
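No-CPT arm: Tdp1-/-;hTDP1 DT40 cells (400/well) plus compounds, incubated ≥48 hr at 37 °C. Readout CellTiter-Glo luminescence.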
Active calls of the source: *; i = inactive; ? = inconclusive; / = no result given; [ ] = another dose, or the depositor's remark. Only some compounds are listed: those with a hit (about 18% of all), similar ones and a draw of the others. Unless noted, the call rests on the fitted dose curve; in most records, active means well fitted curve in the direction sought with a large enough effect; inconclusive means small, poorly fitted or top-dose-only effect, or another doubt; inactive means no such curve, though single readings can be large; an effect the other way counts as inactive or inconclusive.

SMILES	TDP1 inh	IL-1B inflam inh	TDP1 cell CPT	TGFb inhibitor	HepG2 viability	TDP1 cell noCPT
Cc1ccsc1C(=O)C1CCCN(Cc2cnc(N(C)C)s2)C1 (stereo unspecified)	-2%	/	/	/	/	/
O=C1CN=C(c2ccccc2)c2cc([N+](=O)[O-])ccc2N1	0%	-78*	-21%	1%	-9%	3%
CC1=CCCC2C1(C)CCC(C)C2(C)CC/C(C)=C/C[n+]1cn(C)c2c(N)ncnc21 (stereo unspecified)	10%[56.1 µM]	/	?	/	/	?
C[C@H](CCC(=O)O)C[C@H](C)C[C@H](C)C(=O)/C=C(\O)[C@H](C)C[C@H](C)C/C=C/[C@@H](C)[C@@H](O)[C@@H](C)[C@@H](O)C[C@@H]1CC[C@@](C)([C@H]2CC[C@@](C)([C@@H](C)O)O2)O1	2%	/	/	/	/	/
O=C1NC(=O)C(=Cc2ccc(-c3cc(Cl)ccc3[N+](=O)[O-])o2)C(=O)N1	-15%	-12	16µM*	-5%	3%	?
CC(C)c1ccc(CNC(=O)c2ccc(N3CCCC3)c(NC(=O)NCc3ccccc3)c2)cc1	1%	/	15µM*	?	-6%	23µM*
COC(=O)[C@]12OC[C@]34C([C@@H](O)[C@@H]1O)[C@]1(C)CC(=O)C(O)=C(C)[C@@H]1C[C@H]3OC(=O)[C@H](O)[C@@H]24 (stereo partly specified)	0%	-23	2.9µM*	?	-7%	1.5µM*
O=C(c1ccc(Cl)cc1)C1CCCN(Cc2ccc3ncccc3c2)C1 (stereo unspecified)	8%	-11	15µM*	?	-22%	16µM*
Cc1c(NS(=O)(=O)c2ccccc2)ccc([N+](=O)[O-])c1Cl	/	-23	?	11µM*	-25%	16µM*
O=C(c1ccccc1)c1ccccc1N=Cc1c(O)[nH]c(=O)[nH]c1=O	-1%	4	2%	1%	-5%	-1%
O=C1NC(=O)N(c2ccccc2)C(=O)/C1=C\c1ccc([N+](=O)[O-])s1	4%	-69*	21µM*	-27%	-45%	8.2µM*
CCOC(=O)C1(c2ccccc2)CCN(CCC(=O)Nc2ccc(F)cc2)CC1	0%[56.1 µM]	-21	?	-29%	-52%	?
CN1CCN(c2nc3ccccc3c(=O)n2-c2ccccc2)CC1	4%	33	-9%	1%	-22%	-21%
COc1cccc(C2=CC(c3cc(Br)ccc3F)n3nnnc3N2)c1 (stereo unspecified)	9%	/	1.3µM*	21%	-15%	1.3µM*
O=C(O)C(Cl)Br (stereo unspecified)	6%	/	/	/	/	/
NC(=NCCCC(N)C(=O)O)N[N+](=O)[O-] (stereo unspecified)	3%[56.1 µM]	/	-19%	/	/	-4%
COC(=O)C1=C(c2ccc(F)cc2OCc2ccccc2)C[C@@H]2CC[C@H]1N2C(=O)NCCO	0%	13	3%	1%	-5%	-19%
CCCCCn1c(=O)c(C(=O)Nc2ccccc2)c(O)c2ccccc21	/	20	4.1µM*	4%	7%	5.2µM*
C=CCCC[C@@H]1OC(=O)CNC(=O)C([C@@H](C)CC)NC(=O)[C@@H]2CCCN2C(=O)C([C@@H](C)CC)OC(=O)[C@H](Cc2ccccc2)N(C)C(=O)[C@H](C(C)C)NC(=O)C1(C)C (stereo partly specified)	/	-52*	13µM*	10µM*	-31%	16µM*
CCCCn1c(O)c(C=NCCCN(C)C)c(=O)[nH]c1=O	5%	25	-12%	?	-1%	-16%
Cc1[nH]c2ccccc2c1CCN	/	-4	-29%	4%	-4%	?
CN(C)C(=S)SSC(=S)N(C)C	14%[56.1 µM]	24	0.15µM*	-92%	0.1µM*	0.15µM*
CC(=O)N1CC[N+](C)(C)CC1	-4%	/	-3%	/	/	-5%
CCN(CC)C(=O)Oc1nnc(SC(C)C)n1-c1ccc(Cl)c(Cl)c1	4%	-21	?	0%	-54%	23µM*
CCCCCC[C@H]1C(=O)O[C@H](C)[C@H](NC(=O)c2cccc(NC=O)c2O)C(=O)O[C@@H](C)[C@H]1OC(=O)CC(C)C	19%[21 µM]	/	/	/	/	/
SMILES	TDP1 inh	IL-1B inflam inh	TDP1 cell CPT	TGFb inhibitor	HepG2 viability	TDP1 cell noCPT
Cc1cc(OCCCC(=O)NCc2cccs2)ccc1Cl	0%	-1	1%	?	-27%	-27%
CN(C)c1ccc(NC(=O)c2sc3nc4c(cc3c2N)N2CCC4CC2)cc1	8%	/	/	6%	-5%	/
CCc1ccccc1NC(=O)Nc1cc(C(=O)NCc2ccc(C(C)C)cc2)ccc1N1CCCC1	-1%	/	?	-18%	2%	?
O=P(Nc1cccnc1)(Oc1ccccc1)Oc1ccccc1	-3%	-7	21%	-2%	-15%	-11%
Cc1c(-c2cccc(Cl)c2)nc2ccccc2c1C(=O)N1CCC2(CC1)OCCO2	3%	i	21µM*	-17%	-23%	?
CCOC(=O)[C@]12Cc3cc(OC)ccc3[C@H]1N(Cc1ccccc1)C(=O)c1cc(OC)ccc12	/	9	?	/	/	16µM*
CCOc1ccccc1NC(=O)c1cccn(Cc2ccccc2C)c1=O	-3%	/	-2%	0%	-12%	1%
CNC(=O)Oc1cc2c(cc1C(C)(C)C)CCC2	/	-2	16µM*	-4%	-4%	16µM*
CC[C@]1(O)CC(O[C@@H]2CC(N(C)C)C(O)C(C)O2)c2c(cc3c(c2O)C(=O)c2c(O)cccc2C3=O)C1C(=O)OC (stereo partly specified)	9%	/	0.82µM*	/	/	0.58µM*
C#C[C@]1(O)CC[C@H]2[C@@H]3CCC4=CC(=O)CC[C@]4(C)[C@H]3CC[C@@]21C	6%	3	-23%	-22%	1%	-11%
CC(C)(C)CC(C)(C)c1ccc(O)cc1	/	/	14µM*	/	/	22µM*
Cc1c(F)c(F)c(COC(=O)C2C(/C=C(\Cl)C(F)(F)F)C2(C)C)c(F)c1F (stereo unspecified)	27%	/	/	/	/	/
c1cc(N2CCCC3(CCNCC3)C2)ccn1	/	/	9.2µM*	/	/	9.2µM*
C[C@]12Cc3cn4c(nc3C=C1CCC1C2CC[C@@]2(C)[C@H]1CC[C@@]2(O)C#N)nc1ccccc14 (stereo partly specified)	2%[56.1 µM]	/	/	/	/	/
Cc1cccc(CNCCc2c[nH]c3ccccc23)c1	7%	-75*	16µM*	?	-84%	13µM*
CCCCCCCCCC(CC)c1ccc(S(=O)(=O)O)cc1 (stereo unspecified)	6%	/	?	/	/	?
COC(=O)c1ccc(COC(=O)c2nn(C)c(=O)c3ccccc23)cc1	-3%	19	?	-9%	5%	?
COc1cccc(NP(=O)(Oc2ccccc2)Oc2ccccc2)c1	3%	?	5.2µM*	18µM*	-6%	3.7µM*
CN1Cc2cnnn2-c2ccccc2C1C#N (stereo unspecified)	/	0	-21%	2%	-12%	?
C[C@]12CCC(=O)C=C1CC[C@@H]1[C@@H]2CC[C@@]2(C)[C@H]1CC[C@]2(C)O	5%	35	?	29%	-11%	?

Bioassay records from PubChem BioAssay.
